A short description of assay [1]: NCI Yeast Anticancer Drug Screen. Data for the rad50 strain (AID 155).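 Note: 0% = growth of vehicle-only cultures of the same strain.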 Particulars: S. cerevisiae rad50 strain growth inhibition; at 50.0 µM; active compounds read high. In outline: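 Yeast carrying a defined DNA repair defect were exposed to test compounds, and growth was compared with vehicle-treated controls to give percent inhibition.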
A short description of assay [2]: NCI Yeast Anticancer Drug Screen. Data for the mec2-1 strain (AID 157). The settings on record: S. cerevisiae mec2-1 strain, at 50.0 µM, active compounds read high. The procedure, abridged:
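Strain: mec2-1 (DNA repair/cell cycle alteration). Compound exposure, then growth measured; inhibition expressed relative to vehicle.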

A short description of assay [3]: NCI Yeast Anticancer Drug Screen. Data for the sgs1 mgt1 strain (AID 161).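 Note: 0% = growth of cultures given vehicle only.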 Particulars: S. cerevisiae sgs1 mgt1 strain, at 50.0 µM, active compounds read high. In outline:
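Test agents were incubated with a DNA-repair-mutant yeast strain. Growth was then read and compared against vehicle-treated controls.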

Assay [4] is described as follows: NCI Yeast Anticancer Drug Screen. Data for the cln2 rad14 strain (AID 165).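 Note: 0% = growth equal to vehicle treated cultures.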 Particulars: S. cerevisiae cln2 rad14 strain, at 50.0 µM, active compounds read high. The procedure, abridged: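 Compounds are applied to the cln2 rad14 yeast strain, and growth is then compared with that of vehicle-treated cultures to give inhibition.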
Assay [5] in a line: NCI Yeast Anticancer Drug Screen. Data for the bub3 strain (AID 167). Particulars: S. cerevisiae bub3 mutant strain, at 50.0 µM, active compounds read high. In outline: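 Compounds were applied to a genetically altered yeast strain carrying a cell-cycle control defect. Growth inhibition was scored against vehicle-treated controls.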
The nature of assay [6]: NCI Yeast Anticancer Drug Screen. Data for the mlh1 rad18 strain (AID 175). The settings on record: S. cerevisiae mlh1 rad18 strain growth inhibition; at 50.0 µM; active compounds read high. The procedure, abridged:
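Read-out is yeast growth inhibition, calculated against vehicle-only controls. The compound was applied to a strain engineered with DNA damage repair alterations.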

The text below walks through data of PubChem BioAssay (NCI).

This is part of a sample that, as a whole, favours compounds with a hit. Of some 79,000 tested, about 15% had one in any assay. A number with no mark means an inactive call. The source made the active and inactive calls. Cut-off read from the data, not from the text of the source: active = growth inhibition above about 70%; inactive = the rest.

As to `O=C1c2ccccc2-c2nnc(-c3ccc(Cl)cc3)cc21`, the growth inhibition is -29.1% in assay [1]; -14.2% in assay [2]; -18.2% in assay [3]; -16.9% in assay [4]; -24.2% in assay [5]; -18.3% in assay [6].

For `COC(=O)CCC(=O)c1ccc2c(c1)CC1(C2)Cc2ccc(C(=O)CCC(=O)OC)cc2C1`, the growth inhibition in assay [1] was -1.45%; in assay [2], -30.6%; in assay [3], -22.4%; in assay [4], 5.35%; in assay [5], -20.1%; in assay [6], 2.9%.

`CNC(=O)SC1=NS(=O)(=O)c2ccc(Cl)cc2N1`: the growth inhibition in assay [1] was 18.6%; in assay [2] it was 19.5%; in assay [3], 33.4%; in assay [4], 23.1%; in assay [5], 17.6%; in assay [6] it was 42.5%.

Consider `Nc1nc(N)c2c(n1)Nc1ccc(Cl)nc1S2`, for which the growth inhibition in assay [1] is 94.2% (active); in assay [2], 69.3%; in assay [3] it was 89.1% (active); in assay [4], 52.2%; in assay [5], 81.1% (active); in assay [6], 93.8% (active).

In the case of `Cc1ccc2c(c1)sc(C)[n+]2CCO`, the growth inhibition is -19.9% in assay [1]; -19.5% in assay [2]; -38.8% in assay [3]; -5.65% in assay [4]; -9.65% in assay [5]; -18.4% in assay [6].

As to `CN1COc2c3c(c4ccccc4c2C1)CN(C)CO3`, the growth inhibition in assay [1] is 7.1%; in assay [2], 2.35%; in assay [3], 1.2%; in assay [4] it was -16.9%; in assay [5], 6.35%; in assay [6], -0.3%.

On to `CSC(SC)C(OC(C)=O)C(OC(C)=O)C(OC(C)=O)C(COC(C)=O)OC(C)=O` (stereo unspecified), for which the growth inhibition was -11.7% in assay [1]; 11.4% in assay [2]; 3.15% in assay [3]; -30.9% in assay [4]; 2.3% in assay [5]; 3.85% in assay [6].

`CCc1ccc(/C=C/C(=O)C(C)CN(C)C)cc1` (stereo unspecified): the growth inhibition in assay [1] was -4.9%; in assay [2], 26.1%; in assay [3] it was -2.3%; in assay [4], 22.1%; in assay [5], 13.9%; in assay [6] it was 9.85%.

With `CNc1ccc(C(=O)NC(CCC(=O)O)C(=O)O)cc1I` (stereo unspecified), the growth inhibition was 36.6% in assay [1]; -6.2% in assay [2]; -4.1% in assay [3]; 0.15% in assay [4]; 5.5% in assay [5]; 10.3% in assay [6].

In the case of `Nc1nnc2cc(Br)ccc2n1`, the growth inhibition in assay [1] is -6%; in assay [2], -2.55%; in assay [3], 17.7%; in assay [4] it was 14.2%; in assay [5] it was 19.5%; in assay [6], 4.45%.

Regarding `O=C1OCCC1(Cc1ccc(Cl)cc1)Cc1ccc(Cl)cc1`, the growth inhibition in assay [1] is -16.1%; in assay [2] it was -22.9%; in assay [3], -4.7%; in assay [4], 10.4%; in assay [5] it was 1.45%; in assay [6] it was -3.05%.

With `ClCCCc1ccccc1C1=NCCc2ccccc21`, the growth inhibition in assay [1] was 28.4%; in assay [2] it was 19%; in assay [3], -14.5%; in assay [4] it was 3.25%; in assay [5], -14.7%; in assay [6], 9.9%.

With `C/C(=N/NC(=O)C(N)=O)C(CC(C(=O)Nc1ccccc1C)/C(C)=N\NC(=O)C(N)=O)C(=O)Nc1ccccc1C` (stereo unspecified), the growth inhibition in assay [1] was 0.75%; in assay [2] it was -0.6%; in assay [3], -8.1%; in assay [4] it was -12.2%; in assay [5], 8.05%; in assay [6], -12.6%.

On to `COc1cc(C(=O)C[n+]2ccccc2)ccc1O`, for which the growth inhibition in assay [1] is 95.3% (active); in assay [2], 86.2% (active); in assay [3], 84.5% (active); in assay [4], 97.2% (active); in assay [5], 97.7% (active); in assay [6], 99.5% (active).

In the case of `Cn1nc(-c2ccccc2)c(C(=O)/C=C/c2ccc(Cl)cc2)c(N2CCCC2)c1=O`, the growth inhibition in assay [1] was -5.1%; in assay [2], -1.5%; in assay [3] it was -4.9%; in assay [4] it was -5.95%; in assay [5] it was 14.8%; in assay [6] it was -10.1%.

As to `CCCCCCCCCCCCCCC1CC(=O)OC1=O` (stereo unspecified), the growth inhibition in assay [1] was -22.6%; in assay [2], -30.1%; in assay [3], -9.55%; in assay [4], 0.5%; in assay [5], -10.8%; in assay [6], -31.8%.

Regarding `O=C1N=C(C=c2ccc(=Cc3[nH]c(=O)n(CN4CCCCC4)c3O)cc2)C(=O)N1CN1CCCCC1`, the growth inhibition in assay [1] is 1.2%; in assay [2], -6.2%; in assay [3], 3.65%; in assay [4], 26.4%; in assay [5], -10.3%; in assay [6], -7.1%.

As to `O=S(=O)(NC/C=C/c1ccccc1)c1ccccc1`, the growth inhibition in assay [1] is -6.95%; in assay [2], 16.7%; in assay [3], -0.45%; in assay [4], 26.9%; in assay [5], 4.65%; in assay [6], -39.9%.

Regarding `O=C(NCCCl)NCC1CCCO1` (stereo unspecified), the growth inhibition is -9.35% in assay [1]; -1.25% in assay [2]; -13.8% in assay [3]; -48.9% in assay [4]; -4.75% in assay [5]; 0.15% in assay [6].

In the case of `O=C(NCCN1CCCC1)NC1CCCCC1`, the growth inhibition in assay [1] is -2.25%; in assay [2], 2.35%; in assay [3], 3.85%; in assay [4] it was -69.5%; in assay [5], 8.2%; in assay [6], 14.8%.

`CCOC(=O)c1sc(N)nc1C`: the growth inhibition in assay [1] is -17.8%; in assay [2], -12.2%; in assay [3], -17.2%; in assay [4], -21.9%; in assay [5] it was -11.5%; in assay [6], 0.35%.
